Compounds with a hit are over-represented: about 7.6% of the library has one in this group of screens.
KCNH2 3.1 inh = blocks the human KCNH2 3.1 channel isoform | U2OS KCNH2 3.1, thallium flux FluxOr; stronger effect = lower value | activity change, % (tested at about 1.8 µM) | 340,000 tested, 0.95% active | AID 720553;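 active = maximum activity change below -70%; inconclusive = maximum activity change from -70% to -50%; inactive = maximum activity change above -50%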;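 note: thallium influx rate constant from kinetic fluorescence after stimulation buffer; % is set by controls: 0 for no effect and ±100 for the full control effect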
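Steps: virus added to U2OS suspension (4 h, RT, dark); medium with 10% FBS added, cells plated, 37 C overnight; FluxOr/Red40 loading buffer 45 min RT; stimulation buffer, 2 min kinetic read; rate constant normalized.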
SW480 rereplic = induces DNA re-replication in SW480 colon adenocarcinoma cells; SW480 DNA re-replication, Hoechst DNA content imaging, 48 h; Potency, µM (titrated, usually from 46.1 µM), for inactives: top-dose re-replication activation, most hits filed as activators; 340,000 tested, 1.8% active; AID 624297; note: potency is the fitted concentration of half-maximal effect; % of control where 0% means no effect; nearly all actives have a fitted effect of over 55% in size
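Quantitative HTS format with DMSO vehicle controls; 48 hr drug incubation at 37 C, then 40 min Hoechst staining and scanning imager measurement at 405 nm excitation.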
KB-3-1 cytotox = kills parental KB-3-1 adenocarcinoma cells; KB-3-1 viability, CellTiter-Glo ATP luminescence, 72 h; 400,000 tested, 1.4% active; Potency, µM (highest dose often 46.1 µM), hits mostly cytotoxic; AID 1347075; note: potency is the fitted concentration of half-maximal effect; % is set by controls: 0 for no effect and ±100 for the full control effect; nearly all actives have a fitted effect of over 60% in size
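Cytotoxicity measured as CellTiter-Glo luminescence after 72 h at 37 C. Compound titrations were pinned onto drug-naive KB-3-1 parental adenocarcinoma cells grown in DMEM with 10% FBS, and normalized data fitted to concentration-response curves.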
MCF10A rerep = DNA re-replication induction in MCF 10a cells | MCF 10A DNA re-replication, Hoechst nuclear intensity, 48 h | Potency, µM (top dose mostly 46.1 µM), inactives show at the top dose activity, positive = re-replication, actives largely listed as activators | 350,000 tested, 2.9% active; note: potency is the fitted concentration of half-maximal effect; % of control where 0% means no effect; nearly all actives have a fitted effect of over 50% in size
hERG WT inh = inhibitors of human wildtype KCNH2 potassium channel; Q12809; U2OS, BacMam KCNH2, thallium flux FluxOr; stronger effect = lower value; activity change, % at 1.84 µM; 340,000 tested, 0.37% active;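 active = maximum activity change below -70%; inconclusive = maximum activity change between -70% and -50%; inactive = maximum activity change above -50%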; note: % is set by controls: 0 for no effect and ±100 for the full control effect
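U2OS cells transduced with wild-type KCNH2 virus are loaded with FluxOr dye for 45 min, and thallium flux is measured in kinetic reads before and after stimulation buffer. Rate constants are normalized to DMSO controls.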
KB-V1 MDR tox = kills drug-selected multidrug resistant KB-V1 cells; 400,000 tested, 3.4% active; Potency, µM (highest dose often 46.1 µM), actives largely listed as cytotoxic; AID 1347076; KB-V1 MDR cells viability, CellTiter-Glo, 72 h; note: potency is the fitted concentration of half-maximal effect; % is set by controls: 0 for no effect and ±100 for the full control effect; nearly all actives have a fitted effect of over 60% in size
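Drug-selected KB-V1 cells, grown in DMEM lacking phenol red with 10% FBS, receive compound titrations; after three days at 37 degrees C, surviving cell ATP is quantified by CellTiter-Glo luminescence and responses normalized and curve-fitted.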
Active calls of the source: *; i = inactive; ? = inconclusive; . = no result given; [ ] = dose if it differs, or a comment. Unless noted, calls come from the whole dose curve; as a rule, active = well fitted curve in the direction sought with a large enough effect; inconclusive = small, poorly fitted or top-dose-only effect, or another doubt; inactive = no such curve, though single readings can be large; an effect the other way counts as inactive or inconclusive.

SMILES	KCNH2 3.1 inh	SW480 rereplic	KB-3-1 cytotox	MCF10A rerep	hERG WT inh	KB-V1 MDR tox
Cc1ccc(N2CCN(S(=O)(=O)c3ccc4c(c3)CC(=O)N4)CC2)cc1	.	.	i	.	.	i
O=C1C=C(c2ccc3ncccc3c2)C[C@@H](c2ccc3c(c2)OCO3)C1	-4	21µM*	?	?	3	?
CCN(CC)CCn1c(=N)n(CCO)c2ccccc21	.	-5%	i	7%	-1	i
Cc1ccc(Sc2ncccc2COC(=O)Nc2c(C)cccc2C)cc1	-6	?	26µM*	?	-8	i
COc1ccc(S(=O)(=O)N2CCc3ccccc32)cc1NC(C)=O	-17	?	23µM*	8.2µM*	8	?
CCc1ccc(-c2cc3c(=O)n(CC(=O)N4CCCC4)nc(C)n3n2)cc1	13	1%	i	?	-14	i
c1nc(NCc2ccc3c(c2)OCO3)c2cc(-c3ccc4c(c3)OCCO4)ccc2n1	.	1%[9.22 µM]	i	9.2µM*	.	i
CC(NC(=O)COC(=O)c1cc(NS(=O)(=O)c2ccc(Cl)c([N+](=O)[O-])c2)ccc1O)C1CC2CCC1C2 (stereo not given)	-12	9.2µM*	i	6.5µM*	0	i
CCc1ccc(CNC(=O)CSc2cc(=O)n(CC)c3ccccc23)cc1	.	.	?	.	.	i
CN1CCN(c2cc3c(c4c2[nH]c2ccccc24)C(=O)CC(C)(C)C3)CC1	-4	?	?	21µM*	28	i
O=C(Nc1ccc(N2CCCCCC2)cc1)c1ccccc1Cl	-2	13µM*	?	6.5µM*	-3	?
CCCCCCc1ccc(-c2ncc(N)cn2)cc1	?	7%	i	13µM*	8	i
CCCc1cc(C(=O)Nc2cc(OC)ccc2OC)cs1	5	26%	i	-11%	8	i
OCCN1CCN(CC(O)COc2ccc(Cl)cc2)CC1 (stereo not given)	8	3%	i	?	26	i
O=C(Nc1nnc(-c2cccs2)s1)C1CC1	4	1%	?	0%	10	i
CCN(CC)c1ccc(C2NC(=O)c3ccccc3N2)cc1 (stereo not given)	-28	10µM*	4.1µM*	5.8µM*	-10	2.3µM*
O=C(CCN1C(=O)c2ccccc2C1=O)NC(=S)Nc1cccc(Cl)c1	-72*	15%	i	-1%	-6	i
CC(Cc1c[nH]c2ccccc12)C(=O)N1CCN(c2ccccc2F)CC1 (stereo not given)	8	2%	i	-5%	6	i
COC(=O)C1=CN(Cc2ccccc2)C=C(C(=O)OC)C1c1cc(F)ccc1F	-2	?	i	21µM*	-8	i
CCSc1nnc(NC(=O)C2CCN(C(=O)c3ccc(F)cc3)CC2)s1	-9	-5%	i	5%	9	21µM*
O=C(Cn1cc(COc2c(F)c(F)c(Br)c(F)c2F)nn1)c1ccc(O)cc1	-10	-5%	i	-12%	-2	i
O=S(=O)(NCCc1csc(-c2cccc(F)c2)n1)c1cc(F)ccc1F	.	.	i	.	.	i
N=c1c(-c2nc3ccccc3[nH]2)cc(C(=O)c2ccco2)nn1-c1ccccc1	-8	7.3µM*	i	2%	?	i
O=C(CSc1nnc(Cn2nnc3ccccc32)o1)Nc1cccc(Cl)c1	-5	-3%	i	8%	9	i
CC(Sc1nnc(-c2ccncc2)n1C)C(=O)NCC1CCCO1 (stereo not given)	30	?	i	-8%	0	i
SMILES	KCNH2 3.1 inh	SW480 rereplic	KB-3-1 cytotox	MCF10A rerep	hERG WT inh	KB-V1 MDR tox
O=C(Nc1ccc(-c2nc3ccccc3[nH]2)cc1)c1ccccc1NS(=O)(=O)c1ccc(F)cc1	4	?	i	18µM*	0	i
COc1ccc(C(=O)NC(Cc2ccccc2)c2ccc3c(c2)OCCCO3)cc1 (stereo not given)	8	4%	i	-19%	-6	i
CCCS(=O)(=O)NC(=O)C1(C)CCN(C(=O)CSc2ccccc2)C1 (stereo not given)	.	.	i	.	.	i
COc1ccccc1N1CCN(C2CCN(C(=O)c3cccc(F)c3)CC2)CC1	3	-2%	i	12%	2	16µM*
COc1ccc(C(=O)Nc2ccnc(-c3cccnc3)n2)cc1	-18	-4%	i	2%	0	i
Cc1ccc2nc(-c3ccccn3)oc2c1	22	-4%[9.22 µM]	i	0%	-2	i
COC(CNC(=O)c1ccc2c(c1)ncn2-c1cccc(C)c1)OC	0	11%	i	3%	13	i
COc1cccc(OC)c1NC(=O)Cc1nn(C)c(=O)c2ccccc12	11	-27%	i	5%	-2	i
CCCCCCC(=O)N/N=C/c1ccc(Br)cc1	6	?	i	?	2	i
O=C1COc2ccc(C(=O)CSc3nc4ccccc4c(=O)n3-c3ccc(Cl)c(Cl)c3)cc2N1	-28	18µM*	i	13µM*	0	?
COc1ccc(C2C(C#N)=C(N)Oc3cc(O)ccc32)cc1OC (stereo not given)	11	3%	i	0%	9	i
Cc1cccc(C)c1NC(=O)CN(C)CC(=O)Nc1ccc(F)c(Cl)c1	-3	-2%	i	-1%	-14	15µM*
O=C(c1ccccc1)N1CCN(C(=O)c2nn3c(C(F)(F)F)cc(-c4ccco4)nc3c2Br)CC1	-7	-12%	i	1%	29	i
O=C(NNc1c2ccccc2nc2ccccc12)c1ccc(O)cc1O	-3	2%	i	-16%	-5	i
CC1C(=O)C(=O)C=CN1C (stereo not given)	.	-2%	.	6%	.	.
CCOC(=O)CC(=O)CSc1nc2c(cc1C#N)CCCCCC2	-13	7%	i	?	-116*	i
COc1ccc(NCC(=O)Nc2ccc(C#N)cc2)cc1Cl	-31	7%	i	2%	-13	i
CCOc1ccc(CN2CCN(Cc3cc4ccccc4o3)CC2CCO)cc1 (stereo not given)	-107*	21%	i	?	-48	i
